High-throughput results (PubChem BioAssay)
In the library only some 4.6% were active in any assay of this set; here they are far more common.
TRHR enhancer: TRH receptor (human) allosteric enhancement | TRHR cells, fluo-8 calcium fluorescence, EC20 TRH enhancement | enhancement, % at 2 µM | 360,000 tested, 0.66% active | AID 493056; in the data active = enhancement above about 30%; note: 0% is about no effect
Target sequence (P34981 whole entry, looked up): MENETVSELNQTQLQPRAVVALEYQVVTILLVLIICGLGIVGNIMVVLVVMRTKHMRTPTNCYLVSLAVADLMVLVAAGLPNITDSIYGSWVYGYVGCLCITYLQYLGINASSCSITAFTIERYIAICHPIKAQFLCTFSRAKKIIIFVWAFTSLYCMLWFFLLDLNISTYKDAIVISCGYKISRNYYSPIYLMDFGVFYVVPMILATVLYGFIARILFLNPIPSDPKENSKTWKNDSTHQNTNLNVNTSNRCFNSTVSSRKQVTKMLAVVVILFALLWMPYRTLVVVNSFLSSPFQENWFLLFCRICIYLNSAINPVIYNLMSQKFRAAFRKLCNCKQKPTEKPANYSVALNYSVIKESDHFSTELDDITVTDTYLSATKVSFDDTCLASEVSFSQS
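Enhancer read-out: after compound pinning and an initial kinetic agonist-mode read, an EC20 of TRH (10 nM final) was injected and fluo-8 calcium signal (Ex 480/Em 530) followed at 1 s/cycle for 100 cycles in TRHR-expressing cells.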
TRHR ag: agonists of human TRH receptor; P34981; TRHR cells, calcium flux fluo-8, FDSS agonist mode; activation, % at 2 µM; 360,000 tested, 0.18% active; AID 493084; note: 0% is about no effect
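Fluo-8-loaded TRHR cells; 10 s baseline, compound added, kinetic Ca2+ fluorescence read 1/s, agonist mode.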
D1 PAM: human D1 dopamine receptor positive modulation; P21728; HEK293 TREx D1 cells, calcium flux, dopamine EC20 potentiation; potentiation, % at 10 µM; 360,000 tested, 0.036% active; AID 504651; in the data active = potentiation above about 30%; note: 0% is about no effect
D1 agonist: human D1 receptor agonism; P21728; HEK293 T-REx D1 cells, calcium flux, agonist mode; activation, % at 2 µM; 360,000 tested, 1% active; AID 504660; note: 0% is about no effect
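Inducible HEK293 T-REx D1 cells, force-coupled to calcium signalling, were plated at 4000 cells/well with tetracycline and held overnight at 30 C. After no-wash calcium dye loading, compound-evoked calcium rise over 180 s flagged agonists.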
D1 antag: antagonists of human D1 dopamine receptor; P21728; HEK293 TREx D1 cells, calcium flux, dopamine EC80; hits give low values; activity change, negative = inhibition, % at 10 µM; 360,000 tested, 3.2% active; in the data active = activity change below about -30%; note: % is set by controls: 0 for no effect and ±100 for the full control effect
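After overnight tetracycline induction at 30 C, force-coupled D1 HEK293 cells took up a no-wash calcium dye at room temperature. Compounds were added and monitored 180 s, and the response to EC80 dopamine was then recorded.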
* marks the source's active call; other numbers are inactive results. Cut-off read from the data, not from the text of the source, unless noted: active = activation above about 30%; inactive = the rest.

Screening COc1cccc(-c2ccnc3c(-c4ccccc4)c(C)nn23)c1 returned TRHR enhancer 3, TRHR ag 1, D1 PAM -6, D1 agonist 0 and D1 antag 8.
COc1ccc(NC(=O)c2cccc(N3C(=O)C4C5C=CC(C5)C4C3=O)c2)c(OC)c1 (stereo unspecified) was read as TRHR enhancer 1, TRHR ag 0, D1 PAM -3, D1 agonist 2 and D1 antag -8.
Cc1ccc(S(=O)(=O)Nc2ccc(-c3ccc(N4CCCCCC4)nn3)cc2)c(C)c1 was read as TRHR enhancer 14, TRHR ag 0, D1 PAM 0, D1 agonist 0 and D1 antag -3.
`O=[S+]([O-])(c1c(F)cccc1F)N1CCN([S+](=O)([O-])c2cccc3nonc23)CC1` gave TRHR enhancer -4, TRHR ag 1, D1 PAM -1, D1 agonist 1 and D1 antag 3.
`Cc1ccccc1C(=O)Nc1c(C(=O)N(CCN(C)C)Cc2ccco2)oc2ccccc12` gave TRHR enhancer -3, TRHR ag 1, D1 PAM -5, D1 agonist 10 and D1 antag -11.
`Cc1ccc(C)n1-c1nnc(N2CCCC(C(=O)NCc3ccc(F)cc3)C2)s1` (stereo unspecified) gave TRHR enhancer 3, TRHR ag -2, D1 PAM 2, D1 agonist 1 and D1 antag 16.
Screening Cc1ccn2c(=O)c(C(=O)NCCc3ccc(S(N)(=O)=O)cc3)c(O)nc2c1 returned TRHR enhancer -6, TRHR ag 0, D1 PAM -4, D1 agonist 2 and D1 antag 11.
CCCSc1nnc2c(n1)OC(c1ccc(Br)s1)Nc1ccccc1-2 (stereo unspecified) was read as TRHR enhancer -1, TRHR ag 1, D1 PAM 0, D1 agonist 3 and D1 antag 2.
Screening O=C(NCc1ccc2c(c1)CCN2C(=O)c1ccc(F)cc1)c1ccc(Br)o1 returned TRHR enhancer 1, TRHR ag -1, D1 PAM -2, D1 agonist 3 and D1 antag 1.
CN1CCN(c2oc(/C=C/c3ccc(F)cc3)nc2C#N)CC1 was read as TRHR enhancer -5, TRHR ag 0, D1 PAM -1, D1 agonist 0 and D1 antag -11.
For N#Cc1ccc(NC(=O)Nc2ccc(Oc3ccc(NC(=O)Nc4ccc(C#N)cc4)cc3)cc2)cc1 the results were TRHR enhancer 37*, TRHR ag 0, D1 PAM -4, D1 agonist 16 and D1 antag 11.
For CCOc1ccc(OCc2cccc(C(=O)N3CCCCCC3)c2)cc1 the results were TRHR enhancer -5, TRHR ag 0, D1 PAM -6, D1 agonist 10 and D1 antag -21.
Screening COC(=O)c1ccc(N)c(CS(=O)(=O)c2ccc(Cl)cc2)c1 returned TRHR enhancer -3, TRHR ag -1, D1 PAM -3, D1 agonist 0 and D1 antag -4.
Cc1cc2[nH]c(=O)c3ccccc3n2n1 was read as TRHR enhancer -5, TRHR ag 1, D1 PAM -7, D1 agonist 2 and D1 antag -72*.
Screening Cc1ccc(S(=O)(=O)c2nc(Nc3nccs3)sc2Cl)cc1 returned TRHR enhancer 30*, TRHR ag 1, D1 PAM 0, D1 agonist 2 and D1 antag 4.
For CNC(=O)C1CCN(Cc2cc3ccccc3n2Cc2ccccc2C)CC1 the results were TRHR enhancer 0, TRHR ag 0, D1 PAM -2, D1 agonist 6 and D1 antag 25.
Cc1ccccc1NC(=O)Cn1c(SCC(=O)Nc2ccc(F)cc2)nc2ccccc21 was read as TRHR enhancer -2, TRHR ag 0, D1 PAM 0, D1 agonist 1 and D1 antag -80*.
Screening O=C(Nc1ccc(F)cc1)c1cncs1 returned TRHR enhancer -1, TRHR ag 0, D1 PAM -10, D1 agonist 2 and D1 antag -4.
`CCN(CC)c1ccc(/C=C(/C#N)C(=O)NC(C)C)o1` gave TRHR enhancer 0, TRHR ag 20, D1 PAM -4, D1 agonist 57* and D1 antag -7.
Screening N=c1oc2ccccc2cc1C(=O)Nc1ccccc1 returned TRHR enhancer -2, TRHR ag 0, D1 PAM 0, D1 agonist 8 and D1 antag 18.
Screening O=C(CSc1nc2c([nH]c3ccccc32)c(=O)n1-c1cccc(Cl)c1)c1ccccc1 returned TRHR enhancer 2, TRHR ag 0, D1 PAM -4, D1 agonist 0 and D1 antag -9.
Screening Cc1cccc(-c2nc(CN3CCCC(C(=O)NCCc4ccc(Cl)cc4)C3)c(C)o2)c1 (stereo unspecified) returned TRHR enhancer 34*, TRHR ag 1, D1 PAM 24, D1 agonist 28 and D1 antag 19.
CCOC(=O)C1=C(CN(CC)Cc2ccccc2)NC(=O)NC1c1ccc(OC(C)C)cc1 (stereo unspecified) was read as TRHR enhancer 5, TRHR ag 3, D1 PAM -3, D1 agonist 6 and D1 antag -45*.
For CCc1ccccc1NC(=O)CN1CCCN(Cc2cc(C)ccc2C)S1(=O)=O the results were TRHR enhancer -3, TRHR ag 1, D1 PAM 5, D1 agonist 33* and D1 antag -11.
Screening CCC1(c2ccc(OC)cc2)NC(=O)N(CC(=O)N2CCc3ccccc32)C1=O (stereo unspecified) returned TRHR enhancer -1, TRHR ag 7, D1 PAM -5, D1 agonist 39* and D1 antag 6.
O=C(c1cc(-c2ccccc2Cl)nc2ccccc12)N1CCC1 was read as TRHR enhancer 5, TRHR ag -1, D1 PAM 1, D1 agonist 2 and D1 antag 36.
For O=C(NC(=S)NCCC1=CCCCC1)c1ccc(Br)o1 the results were TRHR enhancer -8, TRHR ag 0, D1 PAM -5, D1 agonist 4 and D1 antag -32*.
For Cc1ccc(N=C2NC(=O)/C(=C/C=C/c3ccco3)S2)cc1 the results were TRHR enhancer 8, TRHR ag 0, D1 PAM -5, D1 agonist 2 and D1 antag -7.
COc1cccc(NC(=O)Cn2c(=O)n(CCC(=O)NCCc3ccc(Cl)cc3)c(=O)c3ccccc32)c1 was read as TRHR enhancer 11, TRHR ag 1, D1 PAM 0, D1 agonist -2 and D1 antag -8.
CC(CCc1ccc(O)cc1)NCc1ccc(Br)cc1 (stereo unspecified) was read as TRHR enhancer 0, TRHR ag 0, D1 PAM -12, D1 agonist 31* and D1 antag 7.
